# High-throughput results as filed in PubChem.
# EBV LMP1 NFkB = reduces LMP1-driven NF-kappaB luciferase signal; LMP1-induced NF-kappaB luciferase reporter cells, luminescence; inhibition, % at 12.5 µM; 350,000 compounds, 0.69% hits; in the data active = inhibition above about 41%;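 also: 0% = neutral control wells and 100% = reference inhibitor control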
# aSyn 5UTR inh = MLPCN primary screen, SNCA 5' untranslated region | alpha-synuclein 5'UTR reporter, inhibitor activity | inhibition, % (tested at 7.5 µM) | 300,000 compounds, 0.82% hits; in the data active = inhibition above about 60%;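 also: H4 neuroglioblastoma cells stably carrying SNCA 5'UTR luciferase fusion; 0% = DMSO wells and 100% = positive control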
# PAX8 reporter = PAX8 transcriptional activity inhibition; RMG-I TPO-luciferase reporter, SteadyGlo, 24 h; inhibition, % at 12.6 µM; 360,000 compounds, 1.2% hits; AID 652154;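 active = mean replicate inhibition at least 60% with every replicate also reaching 60%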;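 also: luciferase light reporting Pax8 driven TPO promoter activity; plate controls were median of neutral control wells for no effect and mitoxantrone controls for full effect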
# Shn3 inh set2 = inhibitors of Schnurri-3 3'UTR reporter in osteoblasts; Clone20 osteoblast Shn3 3'UTR firefly luciferase, 24 h; inhibition, % at 12.5 µM; 360,000 compounds, 0.52% hits; AID 588674;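 active = mean inhibition of at least 75% with every replicate also reaching 75%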;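 also: 0% = median of neutral control wells and 100% = pilot-screen positive control compound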
# TRPM1 prom inh = MITF TRPM1 promoter inhibition in SK-MEL-5 cells; inhibition, % at 12.5 µM; SK-MEL-5 TRPM1 promoter luciferase, 24 h; 330,000 compounds, 0.83% hits;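 active = mean inhibition across replicates of 60% or more, whatever share of single replicates reaches that level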
# * = called active by the depositor; ? = inconclusive; nt = no result given; ! = a repeat was not active. Hits are enriched below; roughly 2.1% of the tested compounds scored in any of these assays.
SMILES,EBV LMP1 NFkB,aSyn 5UTR inh,PAX8 reporter,Shn3 inh set2,TRPM1 prom inh
CNC(=O)COC(=O)c1ccccc1C(=O)c1ccc(Cl)c([N+](=O)[O-])c1,8,-19,31,39,89*
O=C(Nc1ccc2oc(-c3ccncc3)nc2c1)c1cccs1,4,-114,nt,-11,-35
CCCCCc1ccc(-c2ccc(/C=C/C(=O)O)cc2)nc1,43*,79*,-76,21,10
COc1cc(C2=Nc3ccc(Br)cc3C(c3ccccc3)N2CC(=O)NN)cc(OC)c1OC (configuration not stated),nt,-5,8,2,nt
Cc1cnc(C(=O)OCC(=O)N2CCc3ccccc3C2)cn1,-3,-5,nt,-9,19
COc1ccccc1C#Cc1ccc2c(c1)O[C@@H](CN(C)Cc1cncnc1)[C@H](C)CN([C@H](C)CO)S2(=O)=O,nt,nt,86*,nt,nt
CN1c2ccc(C#Cc3ccc(F)cc3)cc2[C@H]2[C@H](CCN2S(=O)(=O)c2ccccc2F)[C@@H]1CO,nt,nt,3,nt,nt
Nc1ccc(C(=O)c2cccs2)cn1,-9,-27,8,-27,1
Cc1ccc(C(=O)N/N=C/c2c(O)ccc3ccccc23)cn1,65*,62*,41,94*,60
CCCc1nnc(SCC(=O)NC2CC2)n1CC,3,-4,-4,19,7
C=CC[C@@H](CC(=O)N(CCO)Cc1ccccc1)C(=O)N[C@@H](COC(=O)[C@@H](CC=C)CC(=O)OC(C)(C)C)Cc1c[nH]c2ccccc12,-1,nt,63*,1,1
O=C(c1ccc2c(c1)OCCO2)N1CCN(c2ncc(C(F)(F)F)cc2Cl)CC1,-1,3,10,16,-11
O=C(COc1ccc(C(=O)c2ccccc2)cc1)NCc1ccc(F)cc1,5,113*,16,19,16
CC1=NN(c2ccccc2)C(=O)/C1=C/C=C/c1ccccc1,0,-50,-2,?,69*
CCOC(=O)C1CCN(C(=O)CN(Cc2ccccc2)S(C)(=O)=O)CC1,-29,13,nt,-37,0
Cc1nnc(N/N=C/c2ccccc2C(F)(F)F)n1N,-4,-8,85*,8,9
Cn1nnnc1Sc1ncnc2scc(-c3cccc4ccccc34)c12,5,nt,40,-4,34
CCCCCCCCCCCCCCCC[n+]1ccccc1,29,nt,95*,97*,82*
CCn1cc(C(=O)NCc2ccco2)c(=O)c2cc(S(=O)(=O)N3CC(C)CC(C)C3)ccc21 (configuration not stated),12,82*,63*,85*,16
CCc1ccccc1NC(=O)Cn1ccn(-c2ccc(OC)cc2)c(=O)c1=O,-1,4,-7,6,1
CN(CC(=O)Nc1cccc(F)c1)C(=O)CCCc1cccs1,-2,-9,97*,30,-4
COc1cc(CNC2CCCc3ccccc32)cc(OC)c1OC (configuration not stated),-16,17,21,4,14
CCN(CC)c1ccc(NC2CC(=O)N(CCc3ccc(OC)cc3)C2=O)cc1 (configuration not stated),3,-29,7,19,8
FC(F)Oc1ccc(NC(=S)NCc2nc3ccccc3[nH]2)cc1,7,-10,-12,26,14
CCN(CC)c1ccc(C2=NNC(=O)CC2C)cc1[N+](=O)[O-] (configuration not stated),11,98*,nt,1,34
Cc1cc(/C=C2\SC(=S)N(Cc3ccco3)C2=O)c(C)n1-c1cccnc1,-19,-181,nt,7,-31
CC(=O)Nc1ccc(NC(=O)CSc2ncc(C(=O)Nc3ccc(Cl)cc3)c(=O)n2C)cc1,-27,-51,nt,-4,2
